Screens as filed in PubChem.
TDP1 cell CPT: qHTS for Inhibitors of human tyrosyl-DNA phosphodiesterase 1 (TDP1): qHTS in cells in presence of CPT | Potency, µM (top dose mostly 46.2 µM), inactives show at the highest dose activity change, negative = growth inhibition, usual class: inhibitors | 420,000 tested, 12% active | chicken DT40 Tdp1-/-;hTDP1 cells + 20 nM CPT, ATP luminescence, 48 h; note: potency is the fitted concentration of half-maximal effect; nearly all actives have a fitted effect of over 55% in size
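Chicken DT40 Tdp1-/- cells stably complemented with human TDP1 were seeded at 400 cells/well in medium containing 20 nM camptothecin, exposed to pin-transferred compounds, and grown at 37 °C for at least 48 hr. Viability was read as ATP luminescence.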
HT1080NT lethal: qHTS for induction of synthetic lethality in tumor cells producing 2HG: qHTS for the HT-1080-NT fibrosarcoma cell line; 360,000 tested, 1.6% active; Potency, µM (titrated, usually from 46.1 µM), for inactives: at the highest dose activity, negative = less viability, most hits filed as cytotoxic; HT-1080-NT fibrosarcoma viability, CellTiter-Glo ATP luminescence, 48 h;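 note: NT is the 2HG producing partner of a matched IDH1 knockdown line; potency is the fitted concentration of half-maximal effect; 0% = DMSO-treated cells and -100% = media-only wells without cells; nearly all actives have a fitted effect of over 55% in size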
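A 48-hour cytotoxicity screen used HT-1080-NT cells plated 2 hours before compound delivery. ATP-based CellTiter-Glo luminescence measured viability, normalized to DMSO and no-cell controls.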
TDP1 cell noCPT: qHTS for Inhibitors of human tyrosyl-DNA phosphodiesterase 1 (TDP1): qHTS in cells in absence of CPT; DT40 Tdp1-/- hTDP1 cells, no CPT, ATP luminescence, 48 h; Potency, µM (titrated, usually from 46.2 µM), for the others: at the highest dose activity change, negative = growth inhibition, usual class: inhibitors; 420,000 tested, 15% active; note: potency is the fitted concentration of half-maximal effect; nearly all actives have a fitted effect of over 55% in size
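Chicken DT40 Tdp1-/- cells complemented with human TDP1, screened without camptothecin (DMSO vehicle only), 400 cells/well. Compounds pin-transferred, cells incubated at 37 °C for at least 48 hr. Growth read as ATP-dependent luminescence (CellTiter-Glo, 30 min at RT).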
HT1080 IDH1KD tx: qHTS for induction of synthetic lethality in tumor cells producing 2HG: qHTS for the HT-1080-IDH1KD cell line; AID 686971, 2013; Potency, µM (highest dose often 46.1 µM), for inactives: top-dose activity, negative = toxicity, hits mostly cytotoxic; HT-1080 IDH1 knockdown viability, ATP luminescence, 48 h; 360,000 tested, 2% active;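 note: potency is the fitted concentration of half-maximal effect; 0% = DMSO wells and -100% = cell-free medium wells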
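In this qHTS, HT-1080 cells depleted of IDH1 are exposed for 48 h at 37 °C to compound titrations. Toxicity is scored from CellTiter-Glo luminescence, with DMSO as full viability and medium alone as none.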
IL1B secr inh: qHTS for Inhibitors of Inflammasome Signaling: IL-1-beta AlphaLISA Primary Screen. 360,000 tested, 4.7% active. AID 743279, 2014. activity change, % at 57.5 µM. THP-1 LPS/ATP IL-1B secretion, AlphaLISA, 16 h; active compounds read low; in the data active = activity change below about -50%; inconclusive = mostly about -30% to -49%
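THP-1 cells pretreated 1 hr with compounds (up to 57.5 uM final), then stimulated with LPS (250 ng/mL final) plus ATP (1.25 mM final); secreted IL-1B measured by AlphaLISA after 16 hr, decreased signal indicating inhibition.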
Active calls of the source: *; ? = inconclusive; / = no result shown; [ ] = remark or other dose. The list is not random: actives were taken first. Their share in the collection is about 19%. Unless noted, calls come from the whole dose curve; as a rule, active = well fitted curve in the direction sought with a large enough effect; inconclusive = small, poorly fitted or top-dose-only effect, or another doubt; inactive = no such curve, though single readings can be large; an effect the other way counts as inactive or inconclusive. Unless noted, % is set by controls: 0 for no effect and ±100 for the full control effect.

SMILES	TDP1 cell CPT	HT1080NT lethal	TDP1 cell noCPT	HT1080 IDH1KD tx	IL1B secr inh
CCN(Cc1ccccc1)S(=O)(=O)c1ccc(C(=O)N2CCN(c3nc4ccccc4s3)CC2)cc1	15µM*	18%	9.2µM*	13%	-19
CCn1c(=O)c2sccc2n2c(CCCC(=O)N3CCN(c4cc(C)ccc4C)CC3)nnc12	6.5µM*	/	6.5µM*	/	/
Cc1nn2c(N3CCCC3)c3c(nc2c1-c1ccccc1)CCC3	?	5%	?	-2%	16
COc1cc2c(c(OC)c1OC)-c1c(cc3c(c1OC)OCO3)C[C@H](C)[C@@](C)(O)C2	-16%	16%	-19%	14%	-17
O=C(O)c1ccc([N+](=O)[O-])cc1-c1cc([N+](=O)[O-])ccc1C(=O)O	5%	-1%	-24%	7%	21
C/C(CC1(O)C(=O)N(C)c2ccccc21)=N\O (stereo not given)	-7%	2%	-6%	1%	-17
Cc1ccc(N2C(=O)c3ccccc3C2C(=O)c2cc(C)ccc2O)cc1 (stereo not given)	?	-28%	?	-28%	?
COc1ccc(OC)c(CNS(=O)(=O)c2cc(-c3cc(C)no3)ccc2OC)c1	-12%	2%	-14%	-1%	7
CC(C)Oc1ccc(F)cc1-c1cc(C(=O)NCc2ccc(C(F)(F)F)cc2)[nH]n1	16µM*	?	?	?	?
CCc1ccc(/C(C)=N/NC(=O)c2ccccn2)cc1	-3%	-12%	4%	1%	0
O=C(Cn1cnc([N+](=O)[O-])c1)c1ccc(F)cc1	?	20%	?	7%	24
O=c1ccc(/C=C/c2ccccc2)nn1Cc1ccc(F)cc1	5%	-4%	-23%	-27%	-60*
CN(C)CCN1CCN(C2CN(Cc3ccc([N+](=O)[O-])cc3)S(=O)(=O)C2)CC1 (stereo not given)	-19%	8%	-24%	-1%	57
c1ccc(CCCN2CCN(c3ccccn3)CC2)cc1	-9%	-13%	0%	-2%	-9
CCOC(=O)c1c(NC(=S)NNS(=O)(=O)c2ccc(Br)cc2)sc2c1CCCCC2	-2%	-3%	-26%	1%	22
Cc1ccccc1NC(=O)c1sc(NC(=O)COc2ccccc2)c(C#N)c1C	?	-9%	18µM*	-5%	2
CN(C)c1ccc(C(=S)Nc2ccccc2)cc1	?	2%	16µM*	10%	-3
O=C(CNC(=O)c1ccccc1)OCc1cc(=O)n2nc(C3CC3)sc2n1	7%	/	-2%	/	/
CCN(CC)c1nc2ccccc2nc1C(=O)Nc1cc(OC)c(OC)c(OC)c1	16µM*	/	13µM*	/	/
COCCn1c(=O)c(-c2ccc(F)cc2)nc2cnc(N3CCOCC3)nc21	-11%	/	21%	/	/
Cc1ccc(Cn2c(=O)n(C)c(=O)c3sccc32)cc1	?	1%	?	4%	17
O=[N+]([O-])c1ccc(Oc2ccc(-c3cnc4ccccc4n3)cc2[N+](=O)[O-])cc1	10µM*	3%	15µM*	19%	7
CC1=NN(c2ccc(Cl)cc2)C(=O)/C1=C\c1cccn1-c1ccc(S(N)(=O)=O)cc1	?	?	15µM*	?	?
Cc1ccc(Cn2nc(C)c(C(=O)NCC(c3cccs3)N3CCOCC3)c2Cl)cc1 (stereo not given)	21µM*	3%	23µM*	-13%	8
O=[N+]([O-])c1ccc(-c2csc(N3CCCCCC3)n2)cc1	12%	-6%	6%	5%	-11
SMILES	TDP1 cell CPT	HT1080NT lethal	TDP1 cell noCPT	HT1080 IDH1KD tx	IL1B secr inh
CCOc1ccccc1C(=O)N(CN1CCCC1=O)c1ccc(C)c(Cl)c1	3.7µM*	15%	3.7µM*	0%	25
COc1cc(NC(=O)c2csc(-c3ccncc3)n2)cc(C(=O)Nc2cccc(C(F)(F)F)c2)c1	8.2µM*	-20%	4.6µM*	-27%	-15
O=C1NCCOC(=O)[C@H](Cc2ccc(F)cc2)C/C=C\C[C@@H]1CC(=O)N(CCO)Cc1ccccc1	13µM*	3%	12µM*	12%	5
Cc1ccc(C(C)C)c(OCCCCN2CCNCC2)c1	15µM*	-14%	16µM*	-9%	-58*
O=C(CCc1nc(-c2ccc(Cl)cc2)no1)NC1CCCC1	?	6%	?	0%	-8
CCN(CC)CCNC(=O)CN1C(=O)CSc2ccc(S(=O)(=O)N3CCOCC3)cc21	-1%	8%	10%	-1%	9
CCOc1ccc2c(c1)OC1(CCC(C)C1)CC2=O (stereo not given)	-25%	-14%	-18%	-6%	6
COc1ccc(CCn2c(=S)[nH]c3cc(C(=O)NCc4ccco4)ccc3c2=O)cc1OC	21µM*	?	16µM*	-29%	15
COc1ccccc1C(=O)N1CCN(Cc2ccc3c(c2)OCO3)CC1	-7%	10%	-14%	8%	-57*
CC(=O)NCC(=O)NC1CCCc2c1cnn2-c1ccc(C(C)(C)C)cc1 (stereo not given)	-15%	-13%	4.1µM*	-20%	37
CCOc1cc(C#N)c(NC(=O)c2cccnc2)cc1OCC	1.3µM*	?	1.8µM*	5.2µM*	49
Cc1ccccc1NC(=O)c1c(NC(=O)c2cccs2)sc2c1CCC(C)C2 (stereo not given)	-25%	/	?	/	/
N#Cc1ccccc1OCC(=O)N1CCN(C(=O)c2ccco2)CC1	-20%	4%	10%	9%	26
Cc1ccc(-c2cc(C(=O)NCCc3ccccc3)c3c(-c4ccc(C)cc4)[nH]nc3n2)cc1	?	/	9.2µM*	/	/
Cc1cc(Cl)ccc1OCC(=O)N(Cc1ccco1)c1c(N)n(Cc2ccccc2)c(=O)[nH]c1=O	?	-2%	?	1%	0
Cc1ccc(S(=O)(=O)NCCC(=O)NCCCSc2ccccc2)cc1	-27%	-1%	-26%	-9%	-28
CC(C)c1ccccc1NC(=O)Cn1c(/C=C/c2ccccc2)nc2ccccc21	18µM*	?	?	-27%	-7
CCOC(=O)c1ccsc1NC(=O)CCS(=O)(=O)c1ccccc1	?	2%	?	-15%	-82*
Cc1ccc(Nc2c(-c3c[nH]c4ccccc34)nc3cc(C)ccn23)cc1	23µM*	/	23µM*	/	/
CCN1CCN(CCCNC(=O)CCc2nc(-c3ccc(OC)cc3)no2)CC1	-13%	3%	3%	7%	27
COc1ccccc1CNC(=O)CSc1nnc2ccc(-c3cccnc3)nn12	-26%	17%	-17%	8%	-16
O=C1c2ccccc2C(Nc2ccccc2)N1c1ccc(Cl)cn1 (stereo not given)	?	-6%	?	6%	30
Cn1cnnc1SCC(=O)Nc1ccc(F)cc1	1%	?	-7%	17%	-8
Clc1ccc(-c2cnc3n2CCC3)cc1	-23%	35µM*	-28%	?	-14
